Assay outcomes as filed in PubChem.
Avidin fluor: avidin bead compound fluorescence profile. Avidin beads, compound fluorescence 488/530 nm, flow cytometry; stronger effect = higher value. fluorescence (KMESF) at 10 µM. actives 0.38% (n = 220,000); in the data active = fluorescence above about 47
RGS4-Gao reg: human RGS4-Galphao interaction regulation; P09471; Multiplexed bead flow cytometry, RGS4-Galphao binding; actives lie on both sides; binding response (% of control), % at 10 µM; actives 0.33% (n = 220,000); in the data active = binding response below about 49% or above about 150%; inactive = in between;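 note: fluorescent Galphao activated with aluminum fluoride binding bead-coupled RGS4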
Target sequence (P09471 whole entry, looked up): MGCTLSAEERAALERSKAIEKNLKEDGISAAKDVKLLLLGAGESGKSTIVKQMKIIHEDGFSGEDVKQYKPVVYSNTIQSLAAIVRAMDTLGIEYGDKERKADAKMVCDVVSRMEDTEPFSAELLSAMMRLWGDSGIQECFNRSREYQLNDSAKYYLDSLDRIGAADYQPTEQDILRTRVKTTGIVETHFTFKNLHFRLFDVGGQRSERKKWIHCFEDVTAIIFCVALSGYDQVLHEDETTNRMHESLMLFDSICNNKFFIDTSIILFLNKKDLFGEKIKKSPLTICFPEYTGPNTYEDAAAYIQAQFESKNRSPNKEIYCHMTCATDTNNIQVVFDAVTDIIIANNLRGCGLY
RGS8-Gao: modulates binding of RGS8 to human Galphao; AID 1423; actives 0.34% (n = 220,000); multiplexed bead flow cytometry; actives lie on both sides; P09471; response (percent of control binding), % at 10 µM; in the data active = response below about 60% or above about 140%; inactive = in between;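 note: Galphao activated as the GDP aluminium fluoride complex binding bead-coupled RGS8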
RGS16-Gao: RGS16-Galphao interaction regulator (human); bead-based flow cytometry RGS16-Galphao binding, fluorescence; actives lie on both sides; binding response (% of control), % at 10 µM; actives 0.38% (n = 220,000); AID 1441; call rule not given here;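 note: Galphao activated by GDP with aluminum fluoride before binding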
GSH bead fluor: GSH bead compound fluorescence profile; actives 0.25% (n = 190,000); fluorescence (KMESF) at 10 µM; GSH beads flow cytometry, compound fluorescence 488/530 nm; stronger effect = higher value; in the data active = fluorescence above about 89;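 note: glutathione beads carrying GST-tagged Bcl family fusion proteins plus one bare bead set; values are compound well signal with DMSO vehicle wells as background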
RGS7-Gao reg: modulates binding of RGS7 to human Galphao | Multiplexed bead flow cytometry; actives lie on both sides | AID 1439 | P09471 | actives 0.35% (n = 220,000) | binding response (% of control), % at 10 µM; in the data active = binding response below about 49% or above about 150%; inconclusive = no clear call, values can overlap the other calls; inactive = in between;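 note: fluorescent Galphao held in activated GDP-AlF4 state binding bead-coupled RGS7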
Starred values were filed as active, the others as inactive; u = inconclusive; x = no result shown; [ ] = another dose, or the depositor's remark. The list is not random: actives were taken first. Their share in the collection is about 1.2%.

SMILES	Avidin fluor	RGS4-Gao reg	RGS8-Gao	RGS16-Gao	GSH bead fluor	RGS7-Gao reg
Cc1cc(N2CCCC(C(=O)Nc3cccc4ccccc34)C2)n2ncnc2n1 (stereo unspecified)	6	100	101	100	19	109
CN(CCO)C(=O)c1cccc2c1-c1ccccc1C2=O	8	100	99	103	259*	104
CC(=O)Nc1ccc(NC(=O)CSc2nnc(-c3ccco3)o2)cc1	21	100	101	104	11	104
CCCC(=O)Nc1sc(C(=O)Nc2cccc(N)c2)c(C)c1C(=O)OC	8	96	101	99	10	95
Cc1ccc(NC(=O)Cc2ccc3c(c2)OCCO3)cc1S(=O)(=O)N1CCCCC1	7	98	102	100	x	u
CCN(c1ccc(NC(=O)c2ccc(Cl)nc2)cc1)C(C)C	12	101	102	103	15	u
CCN(CC)c1ccc(/C=C2\C(=O)c3ccc(C(=O)O)cc3C2=O)cc1	13	97	98	98	306*	95
COC(=O)c1cccc(NC(=O)c2onc3c2CCCC3)c1	17	100	100	98	16	101
O=C(Nc1ccc2oc(=O)ccc2c1)c1ccc(-c2cccc([N+](=O)[O-])c2)o1	65*	98	102	97	x	u
CCOc1ccccc1NC(=O)N1CCC(c2nc3ccccc3[nH]2)CC1	7	104	102	101	259*	102
COC(=O)c1ccccc1NC(=O)c1nc2nc(C)cc(C)n2n1	134*	113	99	107	31	142
CCOC(=O)/C(C#N)=C/Nc1ccccc1OC(F)(F)F	105*	134	95	91	x	u
CCCn1c(CN2CCN(C)CC2)nc2ccccc21	0	23*	13*	14*	37	16*
O=S(=O)(N/N=C\c1cccnc1)c1ccccc1	7	101	107	107	352*	105
COCc1cc(CN2CCCC2)c(O)c2ncccc12	66*	104	101	101	14	114
Cc1noc(C)c1C(=O)N1CCN(CCc2ccccc2)CC1	9	104	99	103	46	102
Cc1ccc(C(=O)Nc2ccc(CC(=O)O)cc2)o1	6	97	100	97	254*	98
COC(=O)c1ccccc1NC(=O)Cn1nc2n(C)c3ccccc3n2c(=O)c1=O	10	100	102	105	17	104
CCOC(=O)C1CCN(C(=O)c2cc(C(C)(C)C)nn2Cc2ccccc2)CC1	6	99	100	96	x	u
CCN(CC(=O)Nc1ccc(OC)c(Cl)c1)CC(=O)NC(C)C	14	102	102	101	12	101
O=C(O)c1cc(-c2cccnc2)nn1-c1ccccn1	7	99	99	106	260*	100
O=C(NCc1ccco1)C(NS(=O)(=O)c1cccc2nsnc12)c1ccccc1 (stereo unspecified)	52*	99	100	98	21	108
O=c1c2ccccc2c(C=Nc2cccc(O)c2)c(O)n1-c1ccc2c(c1)OCO2	57*	85	98	100	12	93
COC1=C(OC)c2ccccc2C(C(=O)O)N/C1=C(/C)Nc1ccncc1 (stereo unspecified)	9	101	101	102	267*	102
Cc1cc(=O)oc2cc(OCc3nnc(-c4ccccc4Br)o3)ccc12	49*	98	98	101	12	104
SMILES	Avidin fluor	RGS4-Gao reg	RGS8-Gao	RGS16-Gao	GSH bead fluor	RGS7-Gao reg
O=c1oc2cc(O)ccc2cc1-c1nc2c(s1)CCc1ccccc1-2	5	99	98	105	159*	97
COc1ccc(OCCC(=O)OCC(=O)NCc2ccco2)cc1	6	93	99	92	259*	94
Cn1c(N)c(C(=O)/C=C/c2ccccc2)c(=O)[nH]c1=O	7	105	102	103	x	u
Brc1ccccc1-c1nnc(CSc2nnc3sc4ccccc4n23)o1	8	100	102	103	257*	99
Cc1nc(SCn2nnc3ccccc3c2=O)nc(C)c1C	8	100	100	102	258*	102
N#C/C(=C\c1ccc(N2CCCCC2)o1)C(=O)Nc1cccc(Br)c1	60*	136	103	136	60	141
Cc1ccn2c(Nc3ccc4c(c3)OCO4)c(-c3ccc(O)cc3)nc2c1	7	84	89	86	x	u
Cc1ccc(NS(=O)(=O)c2ccc3c(c2)NC(=O)CC(=O)N3)cc1C	58*	99	98	107	26	111
Cc1nc(-c2cccnc2)sc1C(=O)N/N=C/c1ccccc1Cl	6	101	100	101	x	u
CN(C)C(=O)COC(=O)[C@H](Cc1ccccc1)NC(=O)c1ccco1	53*	99	99	102	18	109
Nc1oc2ccc(F)cc2c(=O)c1C=O	5	92	99	94	11	92
Cc1c(NC(=O)CNCc2ccc3c(c2)OCO3)c(=O)n(-c2ccccc2)n1C	8	101	105	106	x	u
CC(Oc1ccc(Cl)cc1Cl)c1nc(-c2ccc(NC(=O)c3cccnc3)cc2)no1 (stereo unspecified)	13	98	100	91	23	96
CC(=O)Nc1ccc(C(=O)Nc2nc(-c3cccnc3)cs2)cc1	63*	116	90	90	8	u
O=C(CSc1nnc(CCCO)n1-c1ccccc1)Nc1nccs1	15	98	99	99	14	105
O=C(C1=NN[C@@H]2C(=O)N(Cc3ccccc3)C(=O)[C@H]12)c1ccc(F)cc1	6	95	98	101	x	u
Cc1cc(C)nc(NS(=O)(=O)c2ccc(NC(=S)NC(=O)CC(C)C)cc2)n1	118*	208*[activator]	108	270*[activator]	20	194*[activator]
CCN=C1S/C(=C\c2ccc(OC)c(OCC)c2)C(=O)N1CC	8	109	108	121	106*	108
COc1ccc(CCNC(=O)c2cc(-c3cc(C)c(C)cc3O)n[nH]2)cc1OC	90*	109	97	105	22	132
O=C(NC1CCC(O)CC1)c1ccc(-c2ccc([N+](=O)[O-])cc2)o1 (stereo unspecified)	8	104	102	106	x	u
COc1ccc(-n2c(=O)c3ccccc3n(Cc3ccc(F)cc3)c2=O)cc1OC	104*	102	96	103	20	139
Cc1nn(-c2cc(N3CCCC3)ccc2[N+](=O)[O-])c(=O)c2ccccc12	7	95	96	86	33	101
COc1ccc(C)cc1NC(=O)NNC(=O)C1CCC(C(C)(C)C)CC1 (stereo unspecified)	7	99	101	101	12	94
FC(F)C(F)(F)c1cc(-c2ccc(Cl)cc2)n[nH]1	5	110	104	108	x	u
